HTR5A ag ctr = HTR5A agonism, opioid heterodimer counter-screen | P47898 | HTR5A agonist assay, luminescence, cell-based | activation, % at 9.3 µM | hit rate 0.61% among 340,000 | AID 504692; in the data active = activation mostly above about 9.5%, no sharp cut-off; inactive = mostly below about 7.6%
HTR5A inv ctr = HTR5A inverse agonism, opioid heterodimer counter-screen | P47898 | HTR5A cell line, luminescence | inhibition, % at 9.3 µM | hit rate 0.083% among 340,000; in the data active = inhibition mostly above about 23%, no sharp cut-off; inactive = mostly below about 18%
MOR-DOR ag-1 = OPRM1-OPRD1 heterodimerization agonism. activation, % at 9.3 µM. P35372+P41143. cells, luminescence. AID 504326. hit rate 0.3% among 340,000
Target sequence (P35372 whole entry, looked up): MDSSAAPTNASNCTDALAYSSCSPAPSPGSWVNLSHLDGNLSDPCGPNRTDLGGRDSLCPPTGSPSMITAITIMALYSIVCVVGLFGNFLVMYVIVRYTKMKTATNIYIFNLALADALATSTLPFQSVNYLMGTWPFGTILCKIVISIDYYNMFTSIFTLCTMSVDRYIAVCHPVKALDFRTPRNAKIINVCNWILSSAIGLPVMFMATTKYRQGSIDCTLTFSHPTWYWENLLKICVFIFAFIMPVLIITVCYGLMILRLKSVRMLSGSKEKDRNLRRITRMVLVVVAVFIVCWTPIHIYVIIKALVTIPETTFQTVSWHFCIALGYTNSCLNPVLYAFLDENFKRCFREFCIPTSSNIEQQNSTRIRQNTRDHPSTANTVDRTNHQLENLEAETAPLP
Target sequence (P41143 whole entry, looked up): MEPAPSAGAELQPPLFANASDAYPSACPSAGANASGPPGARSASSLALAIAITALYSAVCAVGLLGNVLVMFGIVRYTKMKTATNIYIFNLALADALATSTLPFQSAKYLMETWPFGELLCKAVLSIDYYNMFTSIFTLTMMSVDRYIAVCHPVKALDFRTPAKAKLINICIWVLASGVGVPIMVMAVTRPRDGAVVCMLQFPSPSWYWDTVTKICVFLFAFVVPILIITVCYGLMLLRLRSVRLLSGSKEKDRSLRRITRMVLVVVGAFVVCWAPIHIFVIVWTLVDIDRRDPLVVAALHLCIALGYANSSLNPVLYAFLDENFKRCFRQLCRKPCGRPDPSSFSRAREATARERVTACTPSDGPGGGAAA
MOR-DOR inv ag-1 = inverse agonists of human mu-delta opioid receptor heterodimerization. inhibition, % at 9.3 µM. cell-based MOR-DOR heterodimer luminescence, inverse agonism. hit rate 0.21% among 340,000. P35372+P41143; in the data active = inhibition above about 22%, passing the limit was not always enough
MOR-DOR inv ag-2 = opioid heterodimer inverse agonism, HTR5A counter-screen | U2OS counter-screen cells, complementation luminescence | 190 tested, under 10 active | shares compounds with HTR5A inv ctr | inhibition, % at 9.3 µM; call rule not given here
HTR5A inv confrm = confirmation of human HTR5A inverse agonists; shares compounds with HTR5A inv ctr; HTR5A-expressing cells, inverse agonism, luminescence; inhibition, % at 9.3 µM; 190 tested, under 10 active; call rule not given here
MOR-DOR ag-2 = opioid heterodimer agonism, HTR5A counter-screen; hit rate 13% among 800; shares compounds with HTR5A ag ctr; AID 504913; activation, % at 9.3 µM; U2OS counter-screen cells, complementation luminescence, 3 h
HTR5A ag conf = HTR5A (human) agonism, confirmation | hit rate 17% among 800 | activation, % at 9.3 µM | HTR5A agonist cell assay, luminescence | shares compounds with HTR5A ag ctr; in the data active = activation above about 17%
Of the large screens only hits and unclear results are named; the others gave an inactive call (follow-up assays come after a bar, where shown); ! = repeats disagree. Hits are enriched below; roughly 1.1% of the tested compounds scored in any of these assays. Rule as the data show it, unless noted: active = activation above about 18%; inactive = the rest.

c1ccc(-c2cc(-c3nnc4n3N=C(c3ccc5ccccc5c3)CS4)[nH]n2)cc1	HTR5A ag ctr 15.4 | MOR-DOR ag-2 inactive | HTR5A ag conf inactive
CC(C)(C)c1nnc(NS(=O)(=O)c2ccc([N+](=O)[O-])cc2)s1	none
CC(C)(C)c1ccc(C(=O)O/N=C(\N)c2ccccn2)cc1	HTR5A ag ctr 57 | MOR-DOR ag-2 inactive | HTR5A ag conf inactive
COC(=O)c1cc(NS(=O)(=O)c2ccc(N3CCOCC3)c(N)c2)cc(C(=O)OC)c1	HTR5A ag ctr 15.0 | MOR-DOR ag-2 inactive | HTR5A ag conf inactive
Cc1ccc(-c2cccc(NC(=O)C3C(C(=O)O)[C@@H]4C=C[C@H]3C4)c2)o1 (some centres not stated)	none
CC[C@@]1(C(=O)OC)N[C@H](CN(C)S(=O)(=O)c2ccccc2)[C@@H]2C(=O)N(C)C(=O)[C@@H]21	none
COc1ccc(/C=C/C(=O)NC(=S)NNC(=O)c2c(-c3ccccc3)noc2C)cc1	HTR5A inv ctr 49 | MOR-DOR inv ag-2 inactive | HTR5A inv confrm inactive
Cc1ccc(NC(=O)Cn2cnc([N+](=O)[O-])c2)cc1C	none
Cc1ccc(CCNC(=O)C2CCN(S(=O)(=O)c3cccc4nsnc34)CC2)cc1	HTR5A inv ctr 47 | MOR-DOR inv ag-2 inactive | HTR5A inv confrm inactive
COc1ccc(CN(C(=O)c2oc3cc(C)ccc3c2C)C2CCS(=O)(=O)C2)cc1OC (configuration not stated)	none
CS(=O)(=O)N(CC(=O)Nc1ccc(Br)cc1)C1CCCCC1	none
CS(=O)(=O)C1=C(O)C(=O)N(CCCC(=O)O)C1c1ccccc1F (configuration not stated)	HTR5A ag ctr 16.5 | MOR-DOR ag-2 inactive | HTR5A ag conf inactive
O=C(O)c1cc(-c2ccco2)nc2ccc(Br)cc12	HTR5A ag ctr 18.3! | MOR-DOR ag-2 41.8 | HTR5A ag conf inactive
C=CCn1c(N)c(C(=O)Nc2cccc(C)c2)c2nc3ccccc3nc21	none
O=C(NNC(=S)Nc1ccccc1)c1cccc(Br)c1	HTR5A ag ctr 17.6 | MOR-DOR ag-2 inactive | HTR5A ag conf inactive
COc1ccc2[nH]cc(CCNC(=O)C3CCCO3)c2c1 (configuration not stated)	HTR5A ag ctr 42.1 | MOR-DOR ag-2 inactive | HTR5A ag conf 34.8
c1ccc2c(c1)nc(N1CCOCC1)c1ccccc12	HTR5A ag ctr 19 | MOR-DOR ag-2 inactive | HTR5A ag conf inactive
CCN(CC(=O)Nc1ccc(NC(C)=O)cc1)C(=O)c1ccc(C(=O)c2ccccc2)cc1	HTR5A ag ctr 21.6 | MOR-DOR ag-2 inactive | HTR5A ag conf 30.5
CC(OC(=O)Cn1cc(C(F)(F)F)ccc1=O)C(=O)N(C)c1ccccc1 (configuration not stated)	none
c1ccc2c(-c3csc(-c4ccncc4)n3)c[nH]c2c1	HTR5A ag ctr 20.5 | MOR-DOR ag-2 inactive | HTR5A ag conf inactive
CCC(C)c1ccccc1O (configuration not stated)	none
O=C(COc1cccc2ccccc12)Nc1cc(Cl)ccc1C(=O)O	none
O=C1NC[C@@H](Cc2cccc3ccccc23)N(CCCCC2CCCCC2)C1=O	none
CCCCn1c(N)c(N(CC)C(=O)c2cccs2)c(=O)[nH]c1=O	none
Cc1ccc2[nH]c(=O)c3cc(C(=O)N(CCCOC(C)C)Cc4ccco4)sc3c2c1	HTR5A ag ctr 27.2 | MOR-DOR ag-2 inactive | HTR5A ag conf inactive
O=C(CNc1ccccc1Cl)N/N=C1\CCCc2ccccc21	HTR5A ag ctr 20.8 | MOR-DOR ag-2 20.1 | HTR5A ag conf 36.0
NC(=O)c1ccc(SCC(=O)NC2CCCCC2)c([N+](=O)[O-])c1	HTR5A ag ctr 14 | MOR-DOR ag-2 inactive | HTR5A ag conf inactive
CC(c1ccccc1)N1CC(C(=O)O)CC1=O (configuration not stated)	none
CC1CCCC(NC(=O)COC(=O)c2cc(S(=O)(=O)N3CCOCC3)ccc2F)C1C (configuration not stated)	HTR5A ag ctr 18.4 | MOR-DOR ag-2 inactive | HTR5A ag conf inactive
Cc1ccc(NC2CCCN(C(=O)c3cccs3)C2)cc1C (configuration not stated)	none
Cc1ccc(O)c(NC(=S)NC(=O)c2ccccc2Cl)c1	HTR5A inv ctr 21 | MOR-DOR inv ag-2 inactive | HTR5A inv confrm inactive
NC(=O)c1ccc(NC(=O)COC(=O)c2c[nH]c3ccccc23)cc1	HTR5A ag ctr 18 | MOR-DOR ag-2 inactive | HTR5A ag conf inactive
O=C(c1ccc(Cl)c(S(=O)(=O)NCc2ccccc2)c1)N1CCN(c2ccccn2)CC1	HTR5A ag ctr 21.4 | MOR-DOR ag-2 inactive | HTR5A ag conf inactive
CCN(CC)c1c([N+](=O)[O-])c(=O)n(C)c2ccccc12	none
COc1cc2c(cc1NC(=O)CN1CCN(S(=O)(=O)c3ccc(C)cc3)CC1)oc1ccccc12	HTR5A ag ctr 14.6 | MOR-DOR ag-2 218.3 | HTR5A ag conf inactive
Cc1ccc(-c2c(CC(=O)O)c(C)nc3sc4c(c23)CCCC4)cc1	none
COc1ccc(-c2sc3ccc(N4CCOCC4)cc3c2C#CCO)cc1	none
CCOc1ccc(N2CC(C(=O)NCCc3c[nH]c4ccc(OC)cc34)CC2=O)cc1 (configuration not stated)	HTR5A ag ctr 20.0 | MOR-DOR ag-2 inactive | HTR5A ag conf inactive
Brc1ccc(-c2csc(-c3c[nH]c4ccccc34)n2)cc1	none
CC(=O)N1C2CCCCC2S[C@H]2CCCCC21 (some centres not stated)	HTR5A inv ctr 34 | MOR-DOR inv ag-2 inactive | HTR5A inv confrm inactive
Cc1ccc(S(=O)(=O)NN=C2C3CC4CC(C3)CC2C4)cc1	HTR5A ag ctr 15 | MOR-DOR ag-2 inactive | HTR5A ag conf inactive
Cc1cc(C(=O)COC(=O)C2=COCCO2)c(C)n1-c1ccc2c(c1)OCO2	none
Cc1ccc(NC2=Nc3ccccc3CC2)cc1	none
Cc1cc(C)c(S(=O)(=O)Nc2ccc(-c3cn4ccccc4n3)cc2)c(C)c1	HTR5A ag ctr 14.3 | MOR-DOR ag-2 inactive | HTR5A ag conf 39.9
CCOC(=O)c1c(NC(=O)CCl)sc(CN(C)C)c1-c1ccccc1	none
O=c1oc2cc(Br)ccc2n1Cc1ccccc1	none
O=C(Nc1nnc(SCC(=O)N2CCOCC2)s1)C1CC(=O)N(c2ccccc2)C1 (configuration not stated)	HTR5A ag ctr 17.0 | MOR-DOR ag-2 31.6 | HTR5A ag conf inactive
C/C(=N\N=C1\NC(=O)CC(C(=O)O)S1)c1ccc(F)cc1 (configuration not stated)	none
Cc1ccccc1NC(=O)COc1coc(CN2CCCc3ccccc32)cc1=O	none
CCOC(=O)C1=C(C)N(CCCC(=O)O)C(=O)NC1c1ccccc1 (configuration not stated)	none
O=C(CC1CC2CCC1C2)OCC(=O)c1c[nH]c2ccccc12 (configuration not stated)	HTR5A ag ctr 14.9 | MOR-DOR ag-2 inactive | HTR5A ag conf inactive
Cc1[nH]nc(-c2ccc(OCc3cnn(-c4ccccc4)c3)c(C)c2O)c1Oc1ccccc1	HTR5A ag ctr 22.2 | MOR-DOR ag-2 19.4 | HTR5A ag conf inactive
COc1ccc(OCc2n(CC(=O)OC3CC(C)CCC3C(C)C)c3ccccc3[n+]2C)cc1 (configuration not stated)	HTR5A ag ctr 21.4 | MOR-DOR ag-2 inactive | HTR5A ag conf inactive
COc1ccc(Cl)cc1C(=O)NNC(=O)CSc1nnc2ccccn12	HTR5A inv ctr 27 | MOR-DOR inv ag-2 inactive | HTR5A inv confrm inactive

From PubChem
